Measured values as given in the supplement of paper PMC8975748.
Counter-ions that a name gives are not always drawn. ± gives the standard deviation of the averaged measurements.

What was measured:
[1] = test system: Saccharomyces cerevisiae BY4741 SeMeCo community; test: mean cell size (pixel area) (pixels); higher = larger cells; settings: 10 µM; 24 h; SM minimal medium
Outline: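 Mean cell pixel area per well was determined by automated confocal microscopy with Harmony analysis of paraformaldehyde-fixed cells. The cells, a Saccharomyces cerevisiae BY4741 community of four plasmids that each complement one auxotrophy and carry a fluorescent marker, were incubated for 24 h with drug at a final 10 µM in SM medium in 384-well plates. Numbers are averaged over 3 replicates. Same SeMeCo high-content imaging drug screen: Selleck FDA-approved drugs at 10 µM, 24 h in SM medium, 384-well plates, 3 replicates.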

[2] = test system: Saccharomyces cerevisiae BY4741 SeMeCo community; test: z-score of prototroph abundance vs DMSO median; higher = larger share of this subpopulation than in DMSO controls; settings: 10 µM; 24 h; SM minimal medium; subpopulation (auxotrophy): Prototroph
Outline: (§1)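 Automated confocal microscopy of paraformaldehyde-fixed cells was used to follow a Saccharomyces cerevisiae BY4741 community carrying four plasmids, each restoring one auxotrophy and encoding a distinct fluorescent protein. The community was pre-grown overnight to OD600 1.0, diluted to 0.3, and added at 70 µl to 384-well plates acoustically predosed with library drugs (10 µM final) for 24 h of growth in minimal SM medium. Single-auxotroph fluorescent strains set thresholds and autofluorescence correction, and each subpopulation's abundance was scored as a z-score against the vehicle-well median.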

[3] = test system: Saccharomyces cerevisiae BY4741 SeMeCo community; test: z-score of subpopulation abundance vs DMSO median, subpopulation auxotrophic for H; higher = larger share of this subpopulation than in DMSO controls; settings: 10 µM; 24 h; SM minimal medium; subpopulation (auxotrophy): H
Outline: as §1

[4] = test system: Saccharomyces cerevisiae BY4741 SeMeCo community; test: z-score of subpopulation abundance vs DMSO median, subpopulation auxotrophic for LU; higher = larger share of this subpopulation than in DMSO controls; settings: 10 µM; 24 h; SM minimal medium; subpopulation (auxotrophy): LU
Outline: as §1

[5] = test system: Saccharomyces cerevisiae BY4741 SeMeCo community; test: z-score of subpopulation abundance vs DMSO median, subpopulation auxotrophic for LM; higher = larger share of this subpopulation than in DMSO controls; settings: 10 µM; 24 h; SM minimal medium; subpopulation (auxotrophy): LM
Outline: as §1

[6] = test system: Saccharomyces cerevisiae BY4741 SeMeCo community; test: z-score of subpopulation abundance vs DMSO median, subpopulation auxotrophic for HM; higher = larger share of this subpopulation than in DMSO controls; settings: 10 µM; 24 h; SM minimal medium; subpopulation (auxotrophy): HM
Outline: as §1

[7] = test system: Saccharomyces cerevisiae BY4741 SeMeCo community; test: z-score of subpopulation abundance vs DMSO median, subpopulation auxotrophic for HU; higher = larger share of this subpopulation than in DMSO controls; settings: 10 µM; 24 h; SM minimal medium; subpopulation (auxotrophy): HU
Outline: as §1

[8] = test system: Saccharomyces cerevisiae BY4741 SeMeCo community; test: z-score of subpopulation abundance vs DMSO median, subpopulation auxotrophic for UM; higher = larger share of this subpopulation than in DMSO controls; settings: 10 µM; 24 h; SM minimal medium; subpopulation (auxotrophy): UM
Outline: as §1

[9] = test system: Saccharomyces cerevisiae BY4741 SeMeCo community; test: z-score of subpopulation abundance vs DMSO median, subpopulation auxotrophic for HLU; higher = larger share of this subpopulation than in DMSO controls; settings: 10 µM; 24 h; SM minimal medium; subpopulation (auxotrophy): HLU
Outline: as §1

[10] = test system: Saccharomyces cerevisiae BY4741 SeMeCo community; test: z-score of subpopulation abundance vs DMSO median, subpopulation auxotrophic for HLM; higher = larger share of this subpopulation than in DMSO controls; settings: 10 µM; 24 h; SM minimal medium; subpopulation (auxotrophy): HLM
Outline: as §1

[11] = test system: Saccharomyces cerevisiae BY4741 SeMeCo community; test: z-score of subpopulation abundance vs DMSO median, subpopulation auxotrophic for HUM; higher = larger share of this subpopulation than in DMSO controls; settings: 10 µM; 24 h; SM minimal medium; subpopulation (auxotrophy): HUM
Outline: as §1

[12] = test system: Saccharomyces cerevisiae BY4741 SeMeCo community; test: z-score of subpopulation abundance vs DMSO median, subpopulation auxotrophic for LUM; higher = larger share of this subpopulation than in DMSO controls; settings: 10 µM; 24 h; SM minimal medium; subpopulation (auxotrophy): LUM
Outline: as §1

[13] = test system: Saccharomyces cerevisiae BY4741 SeMeCo community; test: z-score of subpopulation abundance vs DMSO median, subpopulation auxotrophic for HLUM; higher = larger share of this subpopulation than in DMSO controls; settings: 10 µM; 24 h; SM minimal medium; subpopulation (auxotrophy): HLUM
Outline: as §1

[14] = test system: Saccharomyces cerevisiae BY4741 SeMeCo community; test: z-score of subpopulation abundance vs DMSO median, subpopulation auxotrophic for L; higher = larger share of this subpopulation than in DMSO controls; settings: 10 µM; 24 h; SM minimal medium; subpopulation (auxotrophy): L
Outline: as §1

[15] = test system: Saccharomyces cerevisiae BY4741 SeMeCo community; test: z-score of subpopulation abundance vs DMSO median, subpopulation auxotrophic for U; higher = larger share of this subpopulation than in DMSO controls; settings: 10 µM; 24 h; SM minimal medium; subpopulation (auxotrophy): U
Outline: as §1

[16] = test system: Saccharomyces cerevisiae BY4741 SeMeCo community; test: z-score of subpopulation abundance vs DMSO median, subpopulation auxotrophic for HL; higher = larger share of this subpopulation than in DMSO controls; settings: 10 µM; 24 h; SM minimal medium; subpopulation (auxotrophy): HL
Outline: as §1

Compound | mean cell size [1] | z-score of prototroph abundance [2] | z-score of subpopulation abundance [3] | z-score of subpopulation abundance [4] | z-score of subpopulation abundance [5] | z-score of subpopulation abundance [6] | z-score of subpopulation abundance [7] | z-score of subpopulation abundance [8] | z-score of subpopulation abundance [9] | z-score of subpopulation abundance [10] | z-score of subpopulation abundance [11] | z-score of subpopulation abundance [12] | z-score of subpopulation abundance [13] | z-score of subpopulation abundance [14] | z-score of subpopulation abundance [15] | z-score of subpopulation abundance [16]
CC1=C(C(=O)O)N2C(=O)[C@@H](NC(=O)[C@H](N)C3=CCC=CC3)[C@H]2SC1 [Cefradine] | 12.12 ± 0.02 | 0.86 | -0.04 | -1.14 | -0.58 | -0.73 | -0.92 | -0.6 | -0.16 | 0.04 | -0.79 | -0.81 | 0.1 |  |  | 
N/C(=N\N=C\c1ccc(Cl)cc1)N/N=C/c1ccc(Cl)cc1 [Robenidine Hydrochoride] |  | -8.77 | 5.77 | -2.55 |  | 11.4 | -0.45 | 6.84 | 0.81 | 10.4 | 11.9 | 7.91 | 18.1 | -1.06 | -2.96 | 
Nc1ccc(S(=O)(=O)Nc2nccs2)cc1 [Sulfathiazole] |  | 0.17 | -1.09 | 0.15 | -0.24 | -0.53 | -0.39 | 1.04 | 0.27 | -0.42 | 0.33 |  | -0.19 |  | 0.9 | -0.09
NC(=O)N/N=C/c1ccc([N+](=O)[O-])o1 [Nitrofural] | 12.84 ± 0.1 | -0.16 |  | -0.35 |  | 0.63 | -0.42 | 0.54 | -1.14 | 3.28 | -0.73 | -0.73 | 0.17 |  | -0.14 | 0
Cc1nnc(SCC2=C(C(=O)O)N3C(=O)[C@@H](NC(=O)Cn4cc(Cl)c(=O)c(Cl)c4)[C@H]3SC2)s1 [Cefazedone] | 12.5 ± 0.39 | 0.73 |  | -0.24 | -0.95 | 0.02 | -0.74 |  | -1.4 | -0.49 | 0.05 |  | -0.54 |  | -0.01 | -1.2
CCN(CC)CCNC(=O)c1cc(Cl)c(N)cc1OC [Metoclopramide] | 12 ± 0.25 | -1.14 | -0.88 | 0.6 | 0.08 | 0.05 | 1.02 | 1.28 | 1.27 | 0.54 |  | 1.17 | 1.06 | -0.22 | 1.49 | -0.39
O=C(O[C@@H]1C[C@@H]2C[C@H]3C[C@H](C1)N2CC3=O)c1c[nH]c2ccccc12 [Dolasetron Mesylate] | 12.18 ± 0.11 | -0.86 | -0.55 | 1.19 | 0.31 |  | 0.7 | 1.07 | 0.01 | 0.35 | 0.41 | 0.21 | -0.07 |  | 0.89 | 0
Oc1ccc(C2CNCCc3c2cc(O)c(O)c3Cl)cc1 (stereo unspecified) [Fenoldopam mesylate] | 12.9 ± 0.26 |  | 0.06 | -1.75 | 2.31 |  | -0.06 | -1.9 | -0.29 |  |  |  | 1.24 | -1.59 |  | 0.16
C#C[C@]1(O)CC[C@H]2[C@@H]3CCC4=CCCC[C@@H]4[C@H]3CC[C@@]21C [Lynestrenol] | 12.5 ± 0.23 | 0.17 | 0.16 |  | -0.94 | -0.19 | 0.4 | 0.5 | -0.88 | -0.46 | 0.15 | -0.41 | -0.6 | -0.78 | 1.07 | -0.15
CCCCCCCCCC(=O)N[C@@H](Cc1c[nH]c2ccccc12)C(=O)N[C@H](CC(N)=O)C(=O)N[C@@H](CC(=O)O)C(=O)N[C@@H]1C(=O)NCC(=O)N[C@@H](CCCN)C(=O)N[C@@H](CC(=O)O)C(=O)N[C@H](C)C(=O)N[C@@H](CC(=O)O)C(=O)NCC(=O)N[C@H](CO)C(=O)N[C@@H]([C@H](C)CC(=O)O)C(=O)N[C@@H](CC(=O)c2ccccc2N)C(=O)O[C@@H]1C [Daptomycin] | 12.2 ± 0.16 | -0.94 |  | -0.76 | 1.51 | 1.93 | 0.29 | -0.81 | 1.3 | 0.48 | 0.77 |  | -0.99 |  | -1.42 | 2.68
COc1ccc(C(C)=O)c(O)c1 [Paeonol] | 12.4 ± 0.15 |  | 0.01 | 0.12 | 0.14 | -0.35 |  | 0.01 | -0.12 | -0.22 | 0.18 | -0.79 |  |  | 0.71 | -0.25
CCN1CCCC1CNC(=O)c1cc(S(=O)(=O)CC)c(N)cc1OC (stereo unspecified) [Amisulpride] | 12.4 ± 0.13 | 0.14 | 0.19 | 0.33 |  | -1.17 | 0.3 | 0.04 | -0.63 |  |  | -0.21 | -0.8 | -0.08 | 0.31 | -0.73
CC1(C)S[C@@H]2[C@H](NC(=O)Cc3ccccc3)C(=O)N2[C@H]1C(=O)O [Benzylpenicillin potassium] |  | -0.27 | -0.83 | 0.51 | 0.02 | -0.39 | -0.05 | -0.02 | 0.89 | 0.2 | 0.17 |  |  |  | 0.62 | -0.23
CC1=C(C(=O)OCCN(Cc2ccccc2)c2ccccc2)C(c2cccc([N+](=O)[O-])c2)C(P2(=O)OCC(C)(C)CO2)=C(C)N1 (stereo unspecified) [Efonidipine] | 12.6 ± 0.14 | -1.56 | 1.79 | 1.04 | 2.26 | 1.87 | 1.86 | 0.8 | 1.2 |  |  | 2.5 | 1.4 | 0.97 | 0.34 | 0.79
C=C1CCC2C(C)(CO)C(O)CCC2(C)C1CC=C1C=COC1=O (stereo unspecified) [Dehydroandrographolide] |  | -0.69 | 0.8 | 1.6 | 1.74 | 0.87 | 0.11 | 0.16 | 0.64 | 0.5 | 0.26 | 1.23 |  | 1.46 | -0.43 | 1.67
